Bioassay records deposited in PubChem BioAssay by National Center for Advancing Translational Sciences (NCATS).
Rows were chosen to be rich in hits. Some 7.9% of all compounds tested hit in one or more screens of this group.
SW480 rereplic: DNA re-replication induction in SW480 cells. SW480 DNA re-replication, Hoechst DNA content imaging, 48 h. Potency, µM (top dose mostly 46.1 µM), for inactives: at the top dose re-replication activation, hits mostly activators. 340,000 tested, 1.8% active. AID 624297; further: % of control where 0% means no effect; nearly all actives have a fitted effect of over 55% in size
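Image-based DNA-content assay: after two days of treatment, nuclei were labelled with the DNA dye Hoechst and imaged, and hits were compounds raising the count of nuclei showing high fluorescence intensity.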
MCF10A rerep: inducers of DNA re-replication in MCF 10A breast cells. MCF 10A DNA re-replication, Hoechst nuclear intensity, 48 h. AID 624296. Potency, µM (highest dose often 46.1 µM), inactives show at the highest dose activity, positive = re-replication, usual class: activators. 350,000 tested, 2.9% active; further: % of control where 0% means no effect; nearly all actives have a fitted effect of over 50% in size
HT1080 IDH1KD tx: toxicity to HT-1080 IDH1 knockdown cells (counter line); AID 686971; 360,000 tested, 2% active; HT-1080 IDH1 knockdown viability, ATP luminescence, 48 h; Potency, µM (top dose mostly 46.1 µM), for the others: at the top dose activity, negative = toxicity, actives largely listed as cytotoxic;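 further: 0% = DMSO wells and -100% = cell-free medium wells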
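% activity derives from luminescence (CellTiter-Glo), normalised to DMSO and no-cell wells. HT-1080-IDH1KD cells, 750/well, had 48 h compound exposure at 37 °C.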
KB-3-1 cytotox: kills parental KB-3-1 adenocarcinoma cells; KB-3-1 viability, CellTiter-Glo ATP luminescence, 72 h; Potency, µM (highest dose often 46.1 µM), hits mostly cytotoxic; 400,000 tested, 1.4% active; AID 1347075; further: on the % scale 0 is the no-effect control and ±100 the full control effect; nearly all actives have a fitted effect of over 60% in size
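Luminescent ATP read-out (CellTiter-Glo) measures survival of drug-naive KB-3-1 cells after 72 h compound exposure at 37 °C. Titration series was screened from lowest to highest concentration, with DMSO vehicle plates as background controls.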
HT1080NT lethal: kills 2HG-producing HT-1080-NT fibrosarcoma cells; HT-1080-NT fibrosarcoma viability, CellTiter-Glo ATP luminescence, 48 h; Potency, µM (highest dose often 46.1 µM), without a hit: at the top dose activity, negative = less viability, most hits filed as cytotoxic; 360,000 tested, 1.6% active; AID 686970;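 further: NT is the 2HG producing partner of a matched IDH1 knockdown line; 0% = DMSO-treated cells and -100% = media-only wells without cells; nearly all actives have a fitted effect of over 55% in size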
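750 cells/well, RPMI + 5% FBS; 2 h settle, compound pin-transfer, 48 h at 37 degrees C. CellTiter-Glo 10 min RT, luminescence. Normalized to DMSO and media-only wells.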
KB-V1 cytotox: kills drug-selected multidrug resistant KB-V1 cells | KB-V1 MDR cells viability, CellTiter-Glo, 72 h | Potency, µM (top dose mostly 46.1 µM), usual class: cytotoxic | 400,000 tested, 3.4% active | AID 1347076; further: on the % scale 0 is the no-effect control and ±100 the full control effect; nearly all actives have a fitted effect of over 60% in size
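Luminescent ATP read-out (CellTiter-Glo, 10 min) measures survival of drug-selected KB-V1 MDR cells after 72 h, 37 degrees C compound exposure. Medium: phenol-red-free DMEM, 10% FBS. Values from fitted concentration-response curves.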
Numbers without * were called inactive; [ ] = remark or other dose. The call rests on the fitted dose curve; in most records, active means well fitted curve in the direction sought with a large enough effect; inconclusive means small, poorly fitted or top-dose-only effect, or another doubt; inactive means no such curve, though single readings can be large; an effect the other way counts as inactive or inconclusive. Potency means the concentration at half of the fitted maximal effect.

Screening Cc1ccccc1NC(=S)NC(=O)CCc1ccccc1 returned SW480 rereplic 4%, MCF10A rerep -3%, HT1080 IDH1KD tx inconclusive, KB-3-1 cytotox inactive, HT1080NT lethal 10µM* and KB-V1 cytotox inconclusive.
For O=c1cc(O)c2c(=O)n(Cc3ccccc3)c3ccccc3c2o1 the results were SW480 rereplic 12%, MCF10A rerep inconclusive, HT1080 IDH1KD tx -24%, KB-3-1 cytotox inactive, HT1080NT lethal -15% and KB-V1 cytotox 6.5µM*.
`O=C(CNC(=O)C(c1ccccc1)c1ccccc1)N/N=C/c1ccc(O)cc1O` gave SW480 rereplic inconclusive, MCF10A rerep inconclusive, HT1080 IDH1KD tx 7.3µM*, KB-3-1 cytotox inconclusive, HT1080NT lethal inconclusive and KB-V1 cytotox inactive.
O=C(CC(=O)c1ccccc1)Nc1ccccn1 was read as SW480 rereplic -6%, MCF10A rerep -2%, HT1080 IDH1KD tx 16%, KB-3-1 cytotox inactive, HT1080NT lethal 17% and KB-V1 cytotox inactive.
`CC(C)(C)OC(=O)N1CC=C2C(C#N)=C(N)C(C#N)(C#N)[C@H](c3cccnc3)[C@H]2C1` gave SW480 rereplic -2%, MCF10A rerep 2%, HT1080 IDH1KD tx 0%, KB-3-1 cytotox inconclusive, HT1080NT lethal 6% and KB-V1 cytotox inconclusive.
Screening O=C(CC(O)(c1ccccc1)c1ccccc1)Nc1ccccn1 returned SW480 rereplic -4%, MCF10A rerep 15%, HT1080 IDH1KD tx 2%, KB-3-1 cytotox inactive, HT1080NT lethal 7% and KB-V1 cytotox 15µM*.
Screening Cc1nnc(-c2cnn(-c3ccccc3)c2N)n1Cc1ccc(F)cc1 returned SW480 rereplic -9%, MCF10A rerep 4%, HT1080 IDH1KD tx -11%, KB-3-1 cytotox inactive, HT1080NT lethal 0% and KB-V1 cytotox inactive.
CCOc1cc(C=C(C(=O)OC)C(=O)OC)ccc1OCc1ccc([N+](=O)[O-])cc1 was read as SW480 rereplic 15µM*, MCF10A rerep 0.65µM*, HT1080 IDH1KD tx 7.3µM*, KB-3-1 cytotox 18µM*, HT1080NT lethal 5.8µM* and KB-V1 cytotox inconclusive.
COc1ccc(/C=C2\CCC/C(=C\C=N\N(C)C)C2=O)cc1 was read as SW480 rereplic -22%, MCF10A rerep 8.2µM*, HT1080 IDH1KD tx -25%, KB-3-1 cytotox inactive, HT1080NT lethal -24% and KB-V1 cytotox inconclusive.
For O=C(CN1CCCC1)Nc1ccccc1Sc1ccccc1 the results were SW480 rereplic 3%, MCF10A rerep 11%, HT1080 IDH1KD tx -4%, KB-3-1 cytotox inactive, HT1080NT lethal -1% and KB-V1 cytotox inconclusive.
CCOc1ccc(-n2c(SC)nc3c(c2=O)SCC3)cc1 was read as SW480 rereplic -12%, MCF10A rerep 0%, HT1080 IDH1KD tx -4%, KB-3-1 cytotox inactive, HT1080NT lethal 0% and KB-V1 cytotox inactive.
`COc1cc2c(cc1OC)CN(C(=O)COc1ccccc1C#N)CC2` gave SW480 rereplic 0%, MCF10A rerep 23%, HT1080 IDH1KD tx -23%, KB-3-1 cytotox inactive, HT1080NT lethal -4% and KB-V1 cytotox inactive.
CCOC(=O)N1CCN(C(=O)c2cc(-c3ccncc3)nc3ccccc23)CC1 was read as SW480 rereplic 18µM*, MCF10A rerep inconclusive, HT1080 IDH1KD tx inconclusive, KB-3-1 cytotox inconclusive, HT1080NT lethal inconclusive and KB-V1 cytotox inconclusive.
NC(=O)c1cccc(-c2ccnc3c2CC(C(=O)Nc2cccc(C(F)(F)F)c2)O3)c1 (stereo not given) was read as HT1080 IDH1KD tx inconclusive, KB-3-1 cytotox inconclusive, HT1080NT lethal inconclusive and KB-V1 cytotox 23µM*.
Screening CCCOc1cccc(C2C(C(=O)c3ccc(C)o3)=C(O)C(=O)N2c2nc(C)c(C(C)=O)s2)c1 (stereo not given) returned SW480 rereplic inconclusive, MCF10A rerep 23µM*, HT1080 IDH1KD tx -1%, KB-3-1 cytotox inactive, HT1080NT lethal 4% and KB-V1 cytotox inconclusive.
CCN(CC)CCN1C(=O)c2ccccc2NC1c1ccccc1F (stereo not given) was read as SW480 rereplic 0%, MCF10A rerep -13%, HT1080 IDH1KD tx inconclusive, KB-3-1 cytotox inactive, HT1080NT lethal 7% and KB-V1 cytotox inactive.
Screening C=CCOc1ccc(C2NC(=S)NC(C)=C2C(=O)c2ccccc2)cc1OC (stereo not given) returned SW480 rereplic 12%, MCF10A rerep 3%, HT1080 IDH1KD tx -4%, KB-3-1 cytotox inactive, HT1080NT lethal -8% and KB-V1 cytotox inactive.
For O=C(Nc1cc2c(=O)n(-c3ccc(Oc4ccccc4)cc3)ccc2oc1=O)c1ccccc1 the results were SW480 rereplic inconclusive, MCF10A rerep 5.2µM*, HT1080 IDH1KD tx 4%, KB-3-1 cytotox inactive, HT1080NT lethal 15% and KB-V1 cytotox inactive.
Screening Cc1cc(C(=O)NNc2ccc(F)cc2F)no1 returned SW480 rereplic -23%, MCF10A rerep inconclusive, HT1080 IDH1KD tx 5.2µM*, KB-3-1 cytotox inactive, HT1080NT lethal 3.7µM* and KB-V1 cytotox inactive.
O=[N+]([O-])c1cc(S(=O)(=O)N2CCOCC2)ccc1N1CCCC1 was read as SW480 rereplic inconclusive, MCF10A rerep 5%, HT1080 IDH1KD tx -1%, KB-3-1 cytotox inactive, HT1080NT lethal -9% and KB-V1 cytotox inconclusive.
For COc1cccc(C(=O)Nc2cccc(C(=O)NCC(C)C)c2)c1 the results were SW480 rereplic -4%, MCF10A rerep -7%, HT1080 IDH1KD tx 0%, KB-3-1 cytotox inactive, HT1080NT lethal -4% and KB-V1 cytotox 18µM*.
Screening Cc1ccc(S(=O)(=O)N2CCN(Cc3ccccc3C(F)(F)F)CC2)cc1 returned SW480 rereplic -7%, MCF10A rerep 16%, HT1080 IDH1KD tx 0%[9.24 µM], KB-3-1 cytotox inactive, HT1080NT lethal -1% and KB-V1 cytotox inconclusive.
COCCn1c(-c2ccc(-c3ccccc3Cl)o2)nc2c1c(=O)[nH]c(=O)n2CC(C)C was read as SW480 rereplic inconclusive, MCF10A rerep 12µM*, HT1080 IDH1KD tx -3%, KB-3-1 cytotox inactive, HT1080NT lethal 3% and KB-V1 cytotox inactive.
`CCn1cc([N+](=O)[O-])c(C(=O)N2N=C(c3ccc4ccccc4c3)CC2c2ccccc2O)n1` (stereo not given) gave SW480 rereplic 23%, MCF10A rerep inconclusive, HT1080 IDH1KD tx 21µM*, KB-3-1 cytotox inconclusive, HT1080NT lethal 23µM* and KB-V1 cytotox inactive.
For CC(=O)NC(c1ccc(C(C)C)cc1)c1ccc2cccnc2c1O (stereo not given) the results were SW480 rereplic 0.82µM*, MCF10A rerep inconclusive, HT1080 IDH1KD tx inconclusive, KB-3-1 cytotox 0.65µM*, HT1080NT lethal inconclusive and KB-V1 cytotox inconclusive.
`Cc1c(C(=O)NC(Cc2ccccc2)c2nc3ccccc3[nH]2)cccc1[N+](=O)[O-]` (stereo not given) gave SW480 rereplic inconclusive, MCF10A rerep 20%, HT1080 IDH1KD tx -12%, KB-3-1 cytotox inactive, HT1080NT lethal -14% and KB-V1 cytotox inconclusive.
`CC(=O)Nc1ccc(NC(=O)C(C)OC(=O)c2cccs2)cc1` (stereo not given) gave SW480 rereplic -5%, MCF10A rerep 5%, HT1080 IDH1KD tx 0%, KB-3-1 cytotox inactive, HT1080NT lethal 4% and KB-V1 cytotox inconclusive.
